The list is not random: actives were taken first. Their share in the collection is about 11%.
AMA1 RON2 block: disrupts binding of P. falciparum AMA1 to RON2. AlphaScreen AMA1-biotinylated RON2 peptide binding. Potency, µM (doses to about 58.2 µM), usual class: inhibitors. hit rate 0.2% among 360,000. AID 720542; further: nearly all actives have a fitted effect of over 45% in size
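AMA1 (3D7) with his tag at 25 nM final met compounds first, then biotinylated RON2 peptide at 25 nM; detection used donor plus acceptor beads, 10 µg/mL apiece, read by AlphaScreen after 30 min at room temperature.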
Pf growth 96h: P. falciparum growth inhibition at 96 hour, primary screen for plastid delayed-death inhibitors | P. falciparum luciferase reporter growth, 96 h | Potency, µM (highest dose often 28.7 µM), most hits filed as inhibitors | hit rate 6.9% among 320,000
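96 h incubation, 37 C, 5% CO2, of luciferase-reporter P. falciparum-infected RBCs (2% hematocrit, 0.05% parasitemia final) with test compounds; endpoint luminescence.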
HCV inh: blocks hepatitis C virus. Huh7.5.1 HCVcc-Cre infection, luciferase reporter, 44 h. Potency, µM (titrated, usually from 41.8 µM), actives largely listed as inhibitors. hit rate 3.4% among 340,000
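A cell-based infection assay in which seeded cells (1,000 per well) receive test compound after 4 h, are inoculated with HCVcc-Cre at approximately 0.5 moi, and are incubated 44 h before luminescence detection.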
Pf growth 48h: inhibits P. falciparum growth in the first generation, 48 h | AID 504832 | P. falciparum luciferase growth in erythrocytes, 48 h | hit rate 5.9% among 310,000 | Potency, µM (doses to about 28.7 µM), actives largely listed as inhibitors
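First compound was added to culture medium, then infected red cells at 0.1% parasitemia and 2% hematocrit (final). After incubation at 37 C under 5% CO2, luciferase detection reagent was dispensed and light output recorded.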
Large screens that a line does not name were inactive; ! = not confirmed by another sample. The call rests on the fitted dose curve; in most records, active means well fitted curve in the direction sought with a large enough effect; inconclusive means small, poorly fitted or top-dose-only effect, or another doubt; inactive means no such curve, though single readings can be large; an effect the other way counts as inactive or inconclusive.

C=CCC(=O)N(CC)CC1CCCN(CCc2cccc(F)c2)C1 (stereo not given)	none
CCN(c1ccccc1)S(=O)(=O)c1ccc(OC)c(NC(=O)c2cccs2)c1	Pf growth 96h inconclusive, HCV inh inconclusive
CCCCCCCCCCCCCCCCN	none (no result: AMA1 RON2 block, HCV inh)
O=C(Nc1ccccc1C(F)(F)F)N1CCN(c2ccc3nnc(-c4ccc(F)cc4)n3n2)CC1	Pf growth 96h inconclusive, HCV inh inconclusive, Pf growth 48h 11.7µM
O=C(COc1ccccc1)N1CCCC1	Pf growth 96h inconclusive
COc1ccc(C(=O)Nc2sc3c(c2C(=O)NCc2ccco2)CCCC3)cc1OC	Pf growth 96h 3.3µM, HCV inh inconclusive (no result: Pf growth 48h)
C=CCn1c(SCc2cc(=O)n3ccsc3n2)nc2ccccc2c1=O	none
COc1ccc(NC(=S)N(CCc2c(C)[nH]c3ccc(C)cc23)Cc2cccnc2)cc1	Pf growth 96h inconclusive, HCV inh inconclusive, Pf growth 48h inconclusive
O=C(OCc1ccc([N+](=O)[O-])cc1)c1cc([N+](=O)[O-])ccc1N1CCOCC1	Pf growth 96h inconclusive, HCV inh 4.5µM, Pf growth 48h inconclusive
COc1ccc(CCNC(=S)N2CCC(Cc3ccccc3)CC2)cc1OC	Pf growth 96h inconclusive, HCV inh inconclusive
C[C@@H]1CN([C@@H](C)CO)C(=O)c2cc(NS(C)(=O)=O)ccc2O[C@@H]1CN(C)S(=O)(=O)c1ccccc1	none (no result: Pf growth 96h, Pf growth 48h)
Oc1ccccc1N1CCN(c2nc(-c3cccs3)nc3ccccc23)CC1	Pf growth 96h inconclusive, HCV inh 11µM, Pf growth 48h inconclusive
CN(CC/C=C1/c2ccccc2CSc2ccccc21)CCCO	Pf growth 96h 13µM, HCV inh inconclusive, Pf growth 48h 12µM
Cc1ccc(Nc2nc(-c3sc(NC(=O)c4cccc(Cl)c4)nc3C)cs2)cc1	Pf growth 96h 4.1µM, Pf growth 48h 2.3µM (no result: AMA1 RON2 block, HCV inh)
COc1cccc(NC(=O)c2ccc3snnc3c2)c1	none
O=C(c1ccco1)N(CCC(c1ccccc1)c1ccco1)Cc1ccccc1 (stereo not given)	AMA1 RON2 block inconclusive, Pf growth 96h 13.1µM, Pf growth 48h inconclusive
COc1ccc(C(CC(=O)N2CCN(c3ccccc3)CC2)c2c(OC)cc(OC)c3ccc(=O)oc23)cc1 (stereo not given)	Pf growth 96h 8.3µM, Pf growth 48h 7.4µM
CCOC(=O)C1CCCN(C(=O)CN2C(=O)c3ccccc3S2(=O)=O)C1 (stereo not given)	none (no result: Pf growth 96h, Pf growth 48h)
Cc1ccc(-c2cc(C(=O)N/N=C/c3c(C)nn(-c4ccccc4)c3C)n[nH]2)s1	HCV inh 8.91µM, Pf growth 48h inconclusive
Cc1cc(/C=C2/NC(=O)N(Cc3ccccc3F)C2=O)c(C)n1C	Pf growth 96h 10µM, HCV inh inconclusive, Pf growth 48h 10µM
COc1ccc2c(c1OC)C(=O)OC2CC(=O)O (stereo not given)	none (no result: Pf growth 96h)
COc1ccc(/C=N/NC(=S)NCCc2ccccc2)cc1	Pf growth 96h inconclusive, Pf growth 48h inconclusive
CC(=O)c1ccc(NC(=O)CSc2ccc3nnc(-c4ccccn4)n3n2)cc1	AMA1 RON2 block inconclusive, Pf growth 96h inconclusive, Pf growth 48h inconclusive
COc1ccc(C(=O)NC(C)c2ccc(-n3ccnc3)cc2)cc1S(=O)(=O)N1CCOCC1 (stereo not given)	none
COC(=O)c1cn(-c2ccccc2)c(=O)c2ccccc12	none
COc1ccc(S(=O)(=O)N2CCN(c3ccc(F)cc3)CC2)cc1OC	none
COc1ccccc1C(=O)N/N=C(\C)c1ccc(NC(=O)Cc2ccccc2)cc1	Pf growth 48h inconclusive
CCOc1ccc(S(=O)(=O)N2CCCCC2)cc1NC(=O)Cc1ccc(OC)cc1	none (no result: Pf growth 96h, HCV inh, Pf growth 48h)
C[C@@]12C(=O)OC(=O)[C@]1(C)C1CCC2O1	Pf growth 96h 1.9µM, HCV inh 0.5µM, Pf growth 48h 2.9µM
COc1cc(/C=C2/NC(=O)N(c3cccc(Cl)c3)C2=O)ccc1O	Pf growth 96h inconclusive, HCV inh inconclusive, Pf growth 48h 7.38µM
O=C1CC[C@@H](C(=O)O)N1	Pf growth 96h 13µM!, Pf growth 48h inconclusive
CCn1cc(C(=O)NC(=S)Nc2cccc(O)c2)cn1	none (no result: Pf growth 48h)
COc1ccc(C2=NOC(C(=O)Nc3cccc(O)c3)C2)cc1 (stereo not given)	Pf growth 96h 5.2µM
CCN1CCN(c2cc(-c3ccccc3)nc3cc(-c4cccc(F)c4)nn23)CC1	Pf growth 96h 12µM, HCV inh inconclusive, Pf growth 48h inconclusive
CCn1nc(C)c(CNC(=O)c2cc(COc3ccccc3SC)on2)c1C	HCV inh 13µM, Pf growth 48h inconclusive
O=C(NC1CCCC1)C(c1cccnc1)N(CCc1ccccc1)C(=O)c1ccco1 (stereo not given)	Pf growth 48h 5.22µM
C/C1=C2/[N-]C(C(CC(N)=O)[C@@]2(C)CCC(=O)NCC(C)OP(=O)([O-])O[C@H]2[C@@H](O)[C@@H](n3cnc4cc(C)c(C)cc43)O[C@@H]2CO)[C@]2(C)N=C(/C(C)=C3N=C(/C=C4N=C1C(CCC(N)=O)C\4(C)C)[C@@H](CCC(N)=O)[C@]\3(C)CC(N)=O)[C@@H](CCC(N)=O)[C@]2(C)CC(N)=O.CC(=O)O.[Co] (stereo not given in full)	Pf growth 96h 0.675µM, Pf growth 48h 0.849µM (no result: AMA1 RON2 block, HCV inh)
O=C(C1=C[C@H](c2csc3ccccc23)C[C@H](OCc2ccc(CO)cc2)O1)N1CCOCC1	Pf growth 96h inconclusive
CSCc1cc(N2CCCC2)nc(-c2ccccc2)n1	HCV inh inconclusive
O=c1c(-c2ccc(Cl)cc2)cnc2n1CCS2	AMA1 RON2 block inconclusive
Cc1ccc(S(=O)(=O)N2CCOC2CNC(=O)C(=O)NCc2ccccn2)cc1 (stereo not given)	none (no result: HCV inh)
O=S(=O)(/N=C(/Nc1ccccc1)c1ccccc1O)c1ccccc1	Pf growth 48h inconclusive
COC(=O)c1cn(C(=O)c2cc(Cl)ccc2Cl)c2ccccc12	Pf growth 96h 13.1µM
C[n+]1c(-c2ccccc2)cc(CCCCc2cc(-c3ccccc3)[n+](C)c(-c3ccccc3)c2)cc1-c1ccccc1	Pf growth 96h 0.93µM, HCV inh inconclusive, Pf growth 48h 13µM
CCN(CC)c1ccc(NC(=O)CN2C(=O)CC(C)(C)S(=O)(=O)c3ccccc32)c(C)c1	Pf growth 96h 8.3µM, Pf growth 48h inconclusive
CC(=O)Nc1ccc(S(=O)(=O)Nc2cc(S(=O)(=O)N3CCCCC3)ccc2O)cc1	Pf growth 48h inconclusive
O=C(Nc1ccc(F)cc1)c1ccc(CN2CCc3ccccc3C2)cc1	Pf growth 96h inconclusive, HCV inh 5.6µM
COc1ccc(C2c3c(-c4ccccc4O)n[nH]c3C(=O)N2CCc2ccc(OC)c(OC)c2)cc1 (stereo not given)	HCV inh inconclusive, Pf growth 48h 7.38µM
Cc1cc(C)c2nc(Nc3nc(CSc4nc5ccccc5[nH]4)cc(=O)[nH]3)nc(C)c2c1	HCV inh inconclusive (no result: Pf growth 96h, Pf growth 48h)
COc1ccc(OC)c(Nc2nc(NCc3ccco3)c3ccccc3n2)c1	AMA1 RON2 block inconclusive, HCV inh 11µM, Pf growth 48h inconclusive
CCc1nc2ccc(C(=O)Nc3cccc(OC)c3)cn2c1N(CC)CCOC	none (no result: Pf growth 96h, HCV inh, Pf growth 48h)
N#Cc1c(N2CCN(C(=O)c3ccccc3)CC2)nc(-c2ccccc2)c2c1CCCC2	Pf growth 96h 13µM, HCV inh inconclusive (no result: Pf growth 48h)
Cc1ccc(Nc2nc(N/N=C/c3c[nH]c4ccccc34)nc(N3CCOCC3)n2)cc1	Pf growth 96h inconclusive, HCV inh inconclusive, Pf growth 48h inconclusive
CCC(C(=O)O)n1c2ccccc2c2cn[nH]c(=O)c21 (stereo not given)	none
CC(=O)c1ccc(Oc2ccc(C(C)=O)cc2)cc1	Pf growth 96h inconclusive
CCOC(=O)CC(=O)CSc1nc2ccccc2c(=O)n1-c1ccc(C(=O)N2CCOCC2)cc1	Pf growth 48h 1.7µM (no result: Pf growth 96h, HCV inh)

Screening data from PubChem BioAssay.
